# From PubChem
# KB-3-1 tox: KB-3-1 parental cell cytotoxicity; AID 1347075; Potency, µM (series often up to 46.1 µM), most hits filed as cytotoxic; 1.4% of 400,000 active; KB-3-1 viability, CellTiter-Glo ATP luminescence, 72 h; also: % is scaled to controls: 0 for no effect and ±100 for the full control effect; nearly all actives have a fitted effect of over 60% in size
#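 Viability of parental KB-3-1 cells, measured by CellTiter-Glo luminescence, followed a 72 h incubation at 37 °C with pinned compounds in phenol-red-free DMEM containing 10% FBS.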
# KB-V1 cytotox: KB-V1 MDR subline cytotoxicity; AID 1347076; KB-V1 MDR cells viability, CellTiter-Glo, 72 h; Potency, µM (top dose mostly 46.1 µM), actives largely listed as cytotoxic; 3.4% of 400,000 active; also: % is scaled to controls: 0 for no effect and ±100 for the full control effect; nearly all actives have a fitted effect of over 60% in size
#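 KB-V1 cells (P-gp-expressing MDR subline of KB-3-1) in phenol-red-free DMEM with 10% FBS were exposed to library compounds over a concentration series for 72 h at 37 degrees C. Viability read by CellTiter-Glo luminescence; concentration-effect curves fitted after normalization.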
# SW480 rerep: induces DNA re-replication in SW480 colon adenocarcinoma cells; Potency, µM (doses to about 46.1 µM), for inactives: at the top dose re-replication activation, most hits filed as activators; AID 624297; SW480 DNA re-replication, Hoechst DNA content imaging, 48 h; 1.8% of 340,000 active; also: % of control where 0% means no effect; nearly all actives have a fitted effect of over 55% in size
#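 Quantitative HTS format with DMSO vehicle controls; 48 hr drug incubation at 37 C, then 40 min Hoechst staining and scanning imager measurement at 405 nm excitation.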
# HT1080 IDH1KD tx: kills HT-1080 cells with IDH1 knockdown; HT-1080 IDH1 knockdown viability, ATP luminescence, 48 h; Potency, µM (top dose mostly 46.1 µM), for the others: at the top dose activity, negative = toxicity, usual class: cytotoxic; 2% of 360,000 active; AID 686971;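 also: 0% = DMSO wells and -100% = cell-free medium wells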
#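 Cytotoxicity counter-line: IDH1KD HT-1080, 48 h, CellTiter-Glo. Curves classed by r2, magnitude and activity.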
# MCF10A rerep: DNA re-replication induction in MCF 10a cells; AID 624296; 2.9% of 350,000 active; Potency, µM (series often up to 46.1 µM), inactives show top-dose activity, positive = re-replication, most hits filed as activators; MCF 10A DNA re-replication, Hoechst nuclear intensity, 48 h; also: % of control where 0% means no effect; nearly all actives have a fitted effect of over 50% in size
# HT1080NT lethal: kills 2HG-producing HT-1080-NT fibrosarcoma cells | HT-1080-NT fibrosarcoma viability, CellTiter-Glo ATP luminescence, 48 h | Potency, µM (top dose mostly 46.1 µM), for the others: at the top dose activity, negative = less viability, usual class: cytotoxic | 1.6% of 360,000 active | AID 686970;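 also: NT is the 2HG producing partner of a matched IDH1 knockdown line; 0% = DMSO-treated cells and -100% = media-only wells without cells; nearly all actives have a fitted effect of over 55% in size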
#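 Viability of the 2HG-overproducing fibrosarcoma line after 48 hours of compound exposure at 37 degrees C was determined by luminescence with CellTiter-Glo, and concentration-effect curves were then fitted and categorized.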
# The depositor's hits bear a star; i = inactive; u = inconclusive; x = no result shown; [ ] = dose if it differs, or a comment. A selection: hits, their analogues and other compounds. The true share with any hit is near 8%. Calls follow the shape of the dose curve; as a rule, active = well fitted curve in the direction sought with a large enough effect; inconclusive = small, poorly fitted or top-dose-only effect, or another doubt; inactive = no such curve, though single readings can be large; an effect the other way counts as inactive or inconclusive. Potency is read from the fitted curve at half-maximal effect.
SMILES,KB-3-1 tox,KB-V1 cytotox,SW480 rerep,HT1080 IDH1KD tx,MCF10A rerep,HT1080NT lethal
Cn1nnnc1NN=Cc1ccccc1,i,18.4µM*,x,2.2%,x,14.1%
O=C(CSc1nc2ccccc2n1Cc1cccc(C(F)(F)F)c1)NCc1ccccc1,i,i,x,x,x,x
CC1(C(=O)Nc2ccc3c(c2)OCO3)CCN1C(=O)Cc1cccs1 (centres undefined),i,i,x,-1.5%,x,-5.3%
CC1(C(=O)Nc2cnc3ccccc3c2)CCN1C(=O)c1ccccc1CCc1ccccc1 (centres undefined),u,18.4µM*,x,u,x,u
Cc1cc2nc(-c3cccc(NC(=O)COc4ccc(C(C)C)cc4)c3)oc2cc1C,i,i,x,x,x,x
Cc1cccc(Cn2c(=O)n(-c3ccc(Cl)c(Cl)c3)c(=O)c3c(C)c(C)sc32)c1,i,i,x,x,x,x
CCOC(=O)c1c(C)[nH]c(C(=O)COC(=O)CNC(=O)c2ccc(Cl)cc2)c1C,i,4.11µM*,x,2.5%,-2.6%,1.1%
COc1ccc(CCNC(=O)COc2ccc(S(=O)(=O)NC3CCCCC3)cc2Cl)cc1,i,14.6µM*,24.8%,u,u,u
FC(F)(F)c1nnc(-c2ccccc2)nc1Oc1ccc(Cl)cc1Cl,i,i,-4.4%,3.2%,3.26µM*,-4.9%
O=C1CS(=O)(=O)C2(C(=O)N(Cc3ccccc3)c3ccccc32)N1c1ccccc1 (centres undefined),i,i,x,x,x,x
Cc1ccc(NC(=O)Cn2cnc3sc(C(=O)O)c(C)c3c2=O)cc1Cl,i,i,x,x,x,x
Cc1cc(C)c2nc(/N=C(\N)NC(=O)Nc3ccccc3)nc(C)c2c1,i,u,9.2µM*,-16.1%,20.6µM*,-16.2%
Cc1c(C(=O)NCc2cccs2)sc(=O)n1Cc1ccc(S(=O)(=O)N(C)C)cc1,u,u,x,-12.7%,x,-2.1%
O=C(Cc1ccc(F)cc1)NCc1ccc2c(c1)CCN2C(=O)c1ccc(F)cc1,i,i,x,x,x,x
Cc1cccc(Oc2ccc(NC(=O)CCC(=O)OCC(=O)c3ccc(Br)cc3)cc2)c1C,i,i,x,x,x,x
Cc1ccc(NC(=O)c2c(C)oc3ncn(CC(C)C)c(=O)c23)nc1,i,i,x,x,x,x
Cc1ccc(C)c(NC(=O)Cn2cnc3nc4c(cc3c2=O)CCCC4)c1,i,i,x,x,x,x
Cn1c(NCCN2CCCC2)nc2cc(-c3cccc(C(F)(F)F)c3)sc2c1=O,i,i,x,u,x,20.6µM*
CCN1C(=O)C2(c3ccccc31)c1c(oc3ccc(C)cc3c1=O)C(=O)N2CCCOC(C)C (centres undefined),i,i,x,x,x,x
O=C(CNS(=O)(=O)c1ccc(Br)s1)NCc1ccccc1,i,i,2.82µM*,0.0%,u,-2.1%
Cc1ccc(OCC(=O)Nc2sc3c(c2C#N)CC(C)(C)NC3(C)C)cc1,i,i,2.8%,u,1.8%,20.6µM*
CC(C)COc1ccc(CC(=O)NO)cc1,i,i,x,x,x,x
Cc1ccc(C)c(NC(=O)CN2C(=O)CCc3cc(S(=O)(=O)N4CCCCC4)ccc32)c1,i,i,x,x,x,x
Cc1cccc(Nc2nc(N)c([N+](=O)[O-])c(N3CC(C)CC(C)C3)n2)c1 (centres undefined),u,20.6µM*,u,20.6µM*,26.2%,16.4µM*
CCOc1ccc(-n2c(Cc3ccccc3)nnc2SCc2nc(-c3cccs3)no2)cc1,i,u,x,x,x,x
SMILES,KB-3-1 tox,KB-V1 cytotox,SW480 rerep,HT1080 IDH1KD tx,MCF10A rerep,HT1080NT lethal
CC(=O)c1ccc(Nc2nc(C(N)CCc3ccccc3)cs2)cc1 (centres undefined),i,i,x,u,x,20.6µM*
Cc1c(NC(=O)c2sc3ccccc3c2Cl)cccc1-c1nc2ccccc2o1,i,u,x,x,x,x
c1ccc(CCn2nnnc2C(c2cccnc2)N2CCN(c3ccccc3)CC2)cc1 (centres undefined),i,10.3µM*,0.1%,-3.2%,u,-6.4%
CCN(Cc1ccccc1)S(=O)(=O)c1ccc(F)c(C(=O)Nc2ccc(C(C)C)cc2)c1,i,i,x,x,x,x
O=C(NCc1cccs1)c1nc2c(nnn2Cc2ccc(F)cc2)c(=O)[nH]1,i,23.1µM*,-1.0%,u,-4.8%,-21.6%
COc1ccc(OC)c(C(=O)c2coc3ccc(OC(C)=O)cc23)c1,i,i,u,u,20.6µM*,-20.2%
O=C(O)C1=C[C@H](c2csc3ccccc23)C[C@H](OCc2ccc(CO)cc2)O1,i,i,-1.0%,5.4%,9.0%,-0.1%
CCOC(=O)C(C)(C)N(Cc1cccc(C)c1)S(=O)(=O)c1cccc([N+](=O)[O-])c1,16.4µM*,7.31µM*,-4.4%,-7.9%,5.3%,-0.6%
CC(=O)Nc1ccc(Nc2cc(C(C)C)nc3c(-c4ccccc4)c(C)nn23)cc1,5.8µM*,i,u,u,u,u
COc1cc(/C=N/NC(=O)c2cc(-c3c(C)nn(-c4ccccc4)c3C)n[nH]2)ccc1O,i,i,u,-13.9%,20.7%,-8.9%
O=C(NCC(=O)N1CCN(Cc2ccccc2)CC1)c1cc(Cl)cc([N+](=O)[O-])c1,23.1µM*,u,-9.0%,u,-11.4%,-20.3%
CCc1c(C)sc2c1CCN(Cc1ccc(F)cc1)C2c1ccccc1 (centres undefined),u,i,x,x,x,x
c1ccc(NC(c2ccccc2)c2ccncc2)cc1 (centres undefined),u,i,2.3%,5.5%,24.4%,-0.5%
CS(=O)(=O)c1nc(-c2ccc(Br)cc2)cc(-c2ccccc2)c1C#N,u,i,3.66µM*,u,5.8µM*,u
Cn1ccnc1Sc1cc(NCCCO)c([N+](=O)[O-])c2nonc12,i,i,8.1%,u,18.4µM*,4.11µM*
CCn1cc(/C=C/c2cc[n+](C)cc2)c2ccccc21,i,i,u,u,16.4µM*,u
COc1cc(/C=C2\N=C(c3ccccc3)NNC2=O)cc(OC)c1OC,4.61µM*,4.11µM*,5.8µM*,3.26µM*,1.84µM*,4.61µM*
